# An excerpt weighted towards active compounds, which were near 2.5% of everything screened.
# Cruzain inh Det – inhibitors of Trypanosoma cruzi cruzain with detergent | Potency, µM, actives largely listed as inhibitors | 200,000 compounds, 0.43% hits | purified cruzain, Z-FR-AMC fluorescence, 0.01% Triton | AID 1478 | P25779; also: nearly all actives have a fitted effect of over 40% in size
# Target sequence (P25779 123-467 limits assumed): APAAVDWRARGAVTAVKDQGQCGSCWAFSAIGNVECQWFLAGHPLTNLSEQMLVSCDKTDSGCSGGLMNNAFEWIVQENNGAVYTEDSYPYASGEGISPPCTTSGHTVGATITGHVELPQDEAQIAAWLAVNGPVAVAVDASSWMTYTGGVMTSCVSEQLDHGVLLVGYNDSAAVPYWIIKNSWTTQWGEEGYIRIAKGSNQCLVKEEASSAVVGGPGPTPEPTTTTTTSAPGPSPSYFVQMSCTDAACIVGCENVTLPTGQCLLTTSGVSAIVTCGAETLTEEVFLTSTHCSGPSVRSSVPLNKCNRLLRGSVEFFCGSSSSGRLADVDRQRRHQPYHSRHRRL
#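 Compounds were screened in titration against cruzain (1.5 nM) with 0.01% Triton X-100 to counter colloidal aggregation. Activity was the AMC fluorescence increase over 60 s after adding 2 uM Z-FR-AMC at pH 5.5.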
# Cruzain inh noDet – inhibitors of Trypanosoma cruzi cruzain without detergent. P25779. purified cruzain, Z-FR-AMC fluorescence, no detergent. Potency, µM, actives largely listed as inhibitors. 200,000 compounds, 2.3% hits; also: nearly all actives have a fitted effect of over 40% in size
#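 Detergent-free condition (0.00005% Triton X-100) in acetate buffer pH 5.5 with DTT. 1.5 nM enzyme and compound were pre-mixed 15 min, then 2 uM Z-FR-AMC substrate added; reaction progress from fluorescence change between first and third reads (60 s).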
# Hits are given with their value; . = inactive; ? = inconclusive; / = no result given; ! = not active in a repeat. Calls follow the shape of the dose curve; as a rule, active = well fitted curve in the direction sought with a large enough effect; inconclusive = small, poorly fitted or top-dose-only effect, or another doubt; inactive = no such curve, though single readings can be large; an effect the other way counts as inactive or inconclusive.
SMILES,Cruzain inh Det,Cruzain inh noDet
O=C(Cc1csc(Nc2nc(=S)[nH]c3ccccc23)n1)NCc1cccc(Cl)c1,.,3.98µM
COc1cccc(-c2cc(NCc3ccccc3)ncn2)c1,.,.
CCCCN1C(=O)c2[nH]nc(-c3ccccc3O)c2C1c1cc(Br)c(O)c(OC)c1 (stereo not given),.,?
Cc1ccc(-c2nc3sccn3c2Nc2ccccc2C)cc1,.,25.1µM
Cc1c(Cc2ccc3c(c2)OCO3)sc(NC(=O)c2ccc3ccccc3c2)c1C(N)=O,.,10µM
COc1ccc(/C=N/NC(=O)c2nn(-c3ccc(Cl)cc3)c(=O)c3c(N)scc23)cc1,.,13µM
CCn1c(SCC(=O)N2CCC(C)CC2)nnc1-c1ccccc1O,.,.
O=C1c2ccccc2C(=O)N1SC1CCCCC1,14.1µM,6.31µM
COc1cc(NS(=O)(=O)c2ccc(NC(=O)C(C)Oc3ccc(Cl)cc3Cl)cc2)nc(OC)n1 (stereo not given),.,.
COc1cccc(C(=O)Nc2ccc3nc(SCC(=O)N4CCc5ccccc54)sc3c2)c1,.,12.6µM
O=C(CSc1ncc2c(n1)-c1ccccc1N(Cc1ccc(F)cc1)S2(=O)=O)c1ccc(Br)cc1,.,?
Cc1cc(O)c2c(-c3ccccc3)cc(=O)oc2c1,.,.
Cc1ccc(CNC(=O)Cc2csc(Nc3nc(=S)[nH]c4ccccc34)n2)cc1,.,10µM
COc1cc2nc(SCc3ccc(C(F)(F)F)cc3)n(Cc3cccs3)c(=N)c2cc1OC,.,?
Cc1ccc(-c2cc(C(=O)N(Cc3ccc(C(C)(C)C)cc3)Cc3ccco3)no2)cc1,.,.
COc1ccc(C(CC(=O)O)NC(=O)C2CCCCC2)cc1 (stereo not given),.,.
C[N+]1(C)CC[C@@H](OC(=O)[C@@](O)(c2ccccc2)C2CCCC2)C1,.,.
O=C(c1ccccc1)c1ccc2nc(Nc3cc(Cl)ccc3O)c3nncn3c2c1,.,.
O=C(NC(=S)Nc1nc(-c2ccccc2)cs1)c1cccs1,.,?
N#Cc1ccccc1NC(=O)C(=O)NCCc1csc2nc(-c3cccc(F)c3)nn12,.,.
CSc1cc(-c2ccc(Cl)cc2)n(Cc2ccccc2)c(=O)c1C#N,.,25µM
c1ccc2nc3ccccc3nc2c1,.,.
CC(C)c1ccc(NC(=O)c2ccc(NC(=O)CCS(=O)(=O)c3cccs3)cc2)cc1,.,32µM
Cc1ccccc1Nc1sc(C(=O)c2ccccc2)c(N)c1C(=O)NCc1ccc(Cl)cc1,.,5.01µM
Cc1ccc(NC(=O)N2CCC3(CC2)Oc2ccccc2C(=O)N3Cc2ccc(F)cc2)cc1,.,?
SMILES,Cruzain inh Det,Cruzain inh noDet
CC(=O)Nc1cc(NC(C)=O)cc(-c2nc3ccccc3[nH]2)c1,.,.
O=C(Cn1c(SCc2ccccc2F)nc2ccncc21)Nc1ccccc1C(F)(F)F,.,.
COc1ccc2[nH]cc(CCNc3ccnc(-c4cccc(NS(C)(=O)=O)c4)n3)c2c1,.,.
Nc1c(-c2nc(-c3ccc4c(c3)OCO4)cs2)c2ccccn2c1C(=O)c1ccc(Cl)cc1,.,?
Cc1ccc2nc(SCc3nnc(-c4ccccc4)o3)[nH]c2c1,.,.
COc1ccc(/C=N/NC(=O)c2nn(-c3ccc(C)c(C)c3)c(=O)c3ccccc23)cc1,.,.
CCc1ccc2[nH]c3nc(SCc4nnc(-c5ccc(C)cc5)o4)nnc3c2c1,.,13µM
Cc1ccc(-c2cc(C(=O)OCC(=O)Nc3cc(C)on3)c3ccccc3n2)c(C)c1,.,.
O=C(/C=C/c1ccco1)NC(=S)Nc1nc(-c2ccc(Cl)cc2)cs1,.,5µM
COc1ccccc1C1Nc2cccc3cccc(c23)N1,.,25µM
Cc1[nH]c2ccccc2c1C(=O)COC(=O)CCS(=O)(=O)c1ccccc1Cl,.,.
CC(C)CNC(=O)COC(=O)c1ccc([N+](=O)[O-])cc1Cl,.,.
COc1ccc(-c2n[nH]c(=S)n2/N=C/C=C\c2ccccc2OC)cc1,.,.
OCCNc1nc(Nc2ccccc2)nc2ccccc12,?,16µM
COc1cccc(-c2nc(N(C)Cc3ccco3)c3ccccc3n2)c1,.,.
O=C(CSc1nc2c([nH]c3ccccc32)c(=O)n1-c1cccc(Cl)c1)N1CCCC1,.,.
Cc1csc(NC(=O)CSc2nnc(NC(=O)COc3ccc(Cl)cc3)s2)n1,.,5µM
COc1cc(/C=C/c2nc(C#N)c(N3CCN(C)CC3)o2)cc(OC)c1OC,.,13µM
CCCCOc1ccc(C(=O)NCCc2csc(-c3ccc(OC)cc3)n2)cc1,.,.
CCOC(=O)c1cnc(-n2nc(C)cc2C)nc1NNc1nc(-c2ccccc2)cc(-c2ccccc2)n1,.,20µM
COc1cc(/C=C(\C#N)c2nc3ccccc3[nH]2)ccc1OCc1cccc(C(F)(F)F)c1,.,.
COc1ccccc1/C=C/C=N/n1c(-c2cc(C)[nH]n2)n[nH]c1=S,.,.
Cc1oc(-c2ccc(C(=O)Nc3cccc(C(F)(F)F)c3)cc2)nc1CSc1ccccc1,.,?
O=c1c2ccc(Cl)cc2[nH]c(=S)n1CCC1=CCCCC1,.,20µM
CCc1ccc(-n2c(=O)c3cccnc3n2CC(=O)Nc2cc(OC)ccc2OC)cc1,.,.
SMILES,Cruzain inh Det,Cruzain inh noDet
CCOC(=O)c1c(-c2ccc(C)cc2)csc1NC(=O)c1nc(SCC)ncc1Cl,.,.
Cc1ccc(Cl)cc1N1CCN(C(=O)c2c(C)oc3ncnc(N4CCCCC4)c23)CC1,.,.
O=C(Cn1c(=O)n(-c2ccc(F)cc2)c(=O)c2sc3ccccc3c21)N1CCCC1,.,.
CCOC(=O)c1cnc(-n2nc(C)cc2C)nc1NC,.,.
Cc1cccc(C(=O)N2c3ccccc3C(=O)OC2c2ccc3c(c2)OCO3)c1 (stereo not given),.,?
Cc1ccc(N=CC2=C(O)CC(c3ccco3)CC2=O)cc1 (stereo not given),.,.
Cc1cccc(Cn2c(=O)n(CC3CCC(C(=O)N4CCC(C)CC4)CC3)c(=O)c3sccc32)c1 (stereo not given),.,.
CCc1c(C)sc2c1CCN(C(=O)Nc1ccccc1C(F)(F)F)C2c1ccccc1 (stereo not given),.,.
CCOc1ccccc1OCCCC(=O)OCC(=O)Nc1cccc(Cl)c1,.,.
CCOC(=O)Cc1csc(N/N=C\c2cccc(Br)c2)n1,.,31.6µM
CC(=O)Nc1ccc(NC(=O)c2cc(-c3ccc4c(c3)OCCO4)on2)cc1,.,.
CCOc1ccccc1NC(=O)CCCc1nc(-c2ccccc2Cl)no1,.,.
O=C(c1ccncc1)N1CCC2(CCN(Cc3nccs3)CC2)CC1,.,.
CNC1CCC(c2ccc(Cl)c(Cl)c2)c2ccccc21 (stereo not given),.,.
COc1ccc(S(=O)(=O)c2c(Nc3ccc(C)cc3)sc(C(=O)c3ccc4c(c3)OCO4)c2N)cc1,.,3.2µM
Cc1cccc(NC(=O)Cn2nnc(C(=O)Nc3ccc(F)c(Cl)c3)c2N)c1,.,25µM
COc1cc2c(cc1NC(=O)/C=C/c1cc(OC)c(OC)c(OC)c1)oc1ccccc12,.,?
COc1ccc(C(=O)NCC(=O)N=Nc2c(O)n(Cc3ccccc3)c3ccccc23)cc1OC,.,.

# Screens from PubChem BioAssay.
